This is an account of results in PubChem BioAssay (NCATS).

One assay concerns KB-3-1. Put plainly: Cytotoxic Profiling of Annotated Libraries Using Quantitative High-Throughput Screening (AID 1296008). For max response: % is set by controls: 0 for no effect and ±100 for the full control effect. To be noted: Five cell lines viability, CellTiter-Glo ATP luminescence, 48-72 h; max response: active compounds read low. The procedure, abridged: (§1)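 Compounds were pin-transferred onto cells and incubated 48 or 72 hr at 37 degree Celsius, 95% humidity. CellTiter-Glo was added, plates sat 10 min at room temperature, then ATP-coupled luminescence was imaged as the viability read-out.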

For assay [1], the system named is HaCat. Described as above. Conditions: Five cell lines viability, CellTiter-Glo ATP luminescence, 48-72 h; max response: active compounds read low. The method, boiled down: as §1
For orientation: In ATP-based viability assays light output follows the ATP content of the culture.

The next assay concerns NIH3T3. The assay is described as above. Conditions: Five cell lines viability, CellTiter-Glo ATP luminescence, 48-72 h; max response: active compounds read low. The method, boiled down: as §1
In assay [2] the test system is HACAT. In words: qHTS assay to identify novel small-molecules to repurpose for Merkel cell carcinoma treatment (AID 1296009). Conditions: MCC and control cell lines, CellTiter-Glo viability, 72 h; at 44.8 µM (top of the series) unless noted. The procedure, abridged: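 Luminescence from CellTiter-Glo, read 10 min after addition at room temperature, reported viability following a 72 hr, 37 degree celsius treatment with NPC or MIPE compounds in titration; values normalized to plate controls.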

Results filed as inconclusive are left out. Unmarked numbers belong to inactive results. Calls of active or inactive are those of the source. Calls come from the whole dose curve; as a rule, active = well fitted inhibition curve with a large enough effect; inconclusive = small, poorly fitted or top-dose-only effect; inactive = flat fitted curve, though single readings scatter.
Note: nearly all actives have a fitted effect of over 60% in size.

On to `CC(CN1c2ccccc2Sc2ccc(S(=O)(=O)N(C)C)cc21)N(C)C` (stereo not given), for which, in the assay on KB-3-1, the max response is -2.65%. In the case of `COc1cc(CCc2ccc(OCC=C(C)C)cc2)cc(OC)c1OC`, the compound was classed as inactive with HaCat [1] and in the assay with HACAT [2]. Besides, in the assay on NIH3T3, the max response was -1.52%. Consider `CCCCCCCCCC(=O)O`, for which the max response with KB-3-1 is -12.8%. As for `Cc1ccc(C)c(NS(=O)(=O)c2cc(C(=O)Nc3ccccc3-c3ccccc3)ccc2C)c1`, the max response in the assay with HaCat [1] was -22.2%; in the assay with NIH3T3, -13.7%. For `O=C(Nc1ccc(-n2nc(C(F)(F)F)cc2C(F)(F)F)cc1)c1ccncc1F` the same measures were 3.3% and 2.03%. For `CC(=O)C1=CCC2C3CC=C4CC(O)CC(O)C4(C)C3C(O)CC12C` (stereo not given), the max response with HaCat [1] is 1.07%. Also, the compound was called inactive in the assay with NIH3T3.

On to `O=S(=O)(c1ccc(Cl)cc1)N1CCN(c2ccnc3cc(Cl)ccc23)CC1`, for which the result in the assay on HaCat [1] and with HACAT [2] was inactive. Besides, in the assay with NIH3T3, the max response is 3.17%. In the case of `COc1ccc(CNCC(O)COc2ccc3[nH]c(=O)ccc3c2)cc1OC` (stereo not given), the max response in the assay with KB-3-1 was 2.61%.

Turning to `N#Cc1ccc(-c2ccc(S(=O)(=O)Nc3cccc(N)n3)cc2)cc1`, the compound was called inactive in the assay on HaCat [1] and in the assay with HACAT [2]. Also, the max response with NIH3T3 was -2.42%. Take `CC(=O)OC1CCC2(C)C(CCC3(C)C2CC=C2C4C(C)C(C)CCC4(C)CCC23C)C1(C)C(=O)O` (stereo not given): the max response in the assay with HaCat [1] is 3.45%; with NIH3T3 it was -0.103%. Take `CC(C)(O)C(=O)N1CCN(c2ccc(C(F)(F)F)c(C3=C(c4c[nH]c5ccccc45)C(=O)NC3=O)c2)CC1`: the compound was called inactive in the assay on HaCat [1] and with HACAT [2]. The max response with NIH3T3 is -9.17%. Consider `CCCC(CCC)C(N)=O`, for which the max response in the assay on KB-3-1 was -11%. Still for that read-out and setting: as for `COC1=C(C(=O)O)N2C(=O)[C@@H](NC(=O)[C@H](N)C3=CCC=CC3)[C@H]2SC1`, the figure is -6.73%.
